Screening data: PubChem, National Center for Advancing Translational Sciences (NCATS)
Sampled rows, rich in hits. Any-hit rate of the full collection: about 6.8%.
PTAP TSG101 blk = qHTS Assay for Iinhibitors of HIV-1 Budding by Blocking the Interaction of PTAP/TSG101 | 340,000 tested, under 10 active | Fluorescence polarization, FITC-PTAP peptide / Tsg101 binding | Potency, µM (top dose mostly 115 µM), inactives show top-dose activity change, negative = inhibition, most hits filed as inhibitors | Tumor susceptibility gene 101 protein (Homo sapiens), Q99816 | AID 493005, 2010; active means well fitted inhibition curve with a large enough effect in the main read-out, with a control signal flat, not every such curve was filed as active; inconclusive means small, poorly fitted or top-dose-only effect, or effect the other way, or a change in a side signal; inactive means no such curve, though single readings can be large or run the other way; further: % of control where 0% means no effect
Target sequence (Q99816 whole entry, looked up): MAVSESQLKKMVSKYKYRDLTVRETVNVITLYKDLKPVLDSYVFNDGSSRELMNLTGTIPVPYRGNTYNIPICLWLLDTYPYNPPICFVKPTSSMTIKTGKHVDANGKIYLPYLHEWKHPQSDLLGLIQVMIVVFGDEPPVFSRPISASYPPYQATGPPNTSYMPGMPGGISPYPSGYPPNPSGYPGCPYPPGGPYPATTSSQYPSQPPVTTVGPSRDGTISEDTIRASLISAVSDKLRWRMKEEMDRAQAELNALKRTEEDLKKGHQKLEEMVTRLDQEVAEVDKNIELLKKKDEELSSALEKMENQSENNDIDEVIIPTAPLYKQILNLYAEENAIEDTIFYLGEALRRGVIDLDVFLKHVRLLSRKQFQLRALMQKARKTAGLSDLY
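Steps: Tsg101 binding domain dispensed (10 uM final), compounds pinned in DMSO, FITC-labeled PTAP-motif peptide added (50 nM final); after 20 min binding at room temperature, polarization measured.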
SW480 rereplic = A quantitative high throughput screen for small molecules that induce DNA re-replication in SW480 colon adenocarcinoma cells | SW480 DNA re-replication, Hoechst DNA content imaging, 48 h | Potency, µM (highest dose often 46.1 µM), inactives show at the highest dose re-replication activation, usual class: activators | 340,000 tested, 1.8% active | AID 624297, 2012; further: % of control where 0% means no effect; nearly all actives have a fitted effect of over 55% in size
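Treated cells incubate 48 hr (37 C, 5% CO2), are stained 40 min with Hoechst, and nuclear fluorescence is enumerated; a rise in nuclei with high DNA signal marks re-replication.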
MCF10A rereplic = A quantitative high throughput screen for small molecules that induce DNA re-replication in MCF 10a normal breast cells. 350,000 tested, 2.9% active. MCF 10A DNA re-replication, Hoechst nuclear intensity, 48 h. Potency, µM (titrated, usually from 46.1 µM), inactives show at the highest dose activity, positive = re-replication, most hits filed as activators; further: % of control where 0% means no effect; nearly all actives have a fitted effect of over 50% in size
KB-3-1 cytotox = qHTS assay for MDR1-selective chemotherapeutics: Primary screen using the parental adenocarcinoma cell KB-3-1; AID 1347075, 2019; Potency, µM (top dose mostly 46.1 µM), actives largely listed as cytotoxic; 400,000 tested, 1.4% active; KB-3-1 viability, CellTiter-Glo ATP luminescence, 72 h; further: on the % scale 0 is the no-effect control and ±100 the full control effect; nearly all actives have a fitted effect of over 60% in size
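KB-3-1 cells, DMEM (no phenol red) + 10% FBS; compound by pin transfer, 72 h, 37 °C. Readout: CellTiter-Glo luminescence after 10 min. Data normalized, curve-fitted.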
KB-V1 MDR tox = qHTS assay for MDR1-selective chemotherapeutics: Primary screen using the drug-selected MDR subline cells KB-V1 | 400,000 tested, 3.4% active | KB-V1 MDR cells viability, CellTiter-Glo, 72 h | AID 1347076, 2019 | Potency, µM (series often up to 46.1 µM), usual class: cytotoxic; further: on the % scale 0 is the no-effect control and ±100 the full control effect; nearly all actives have a fitted effect of over 60% in size
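Compound-treated KB-V1 multidrug-resistant cells, 72 h, 37 degrees C; viability by CellTiter-Glo. Fitted qHTS curves give the values.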
PINK1 expr mod = A Quantitative High throughput Screen to Identify Chemical Modulators of PINK1 Expression; PINK1 immunofluorescence, high-content cytometry, 24 h; Potency, µM (series often up to 76.6 µM), inactives show at the top dose activation (PINK1 increase), most hits filed as activators; 410,000 tested, 0.2% active; active means well fitted activation curve with a large enough effect; inconclusive means small, poorly fitted or top-dose-only effect; cell line not stated here; further: % of control where 0% means no effect; nearly all actives have a fitted effect of over 65% in size
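Readout is PINK1 immunofluorescence, quantified alongside mitochondrial, cell and nuclear markers by laser-scanning microplate cytometry. Cells from a stable line were exposed to compound titrations (5 concentrations) for 24 hours, with CCCP controls.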
The depositor's hits bear a star; i = inactive; ? = inconclusive; nt = not tested or not shown; [ ] = remark or other dose. Unless noted, the call rests on the fitted dose curve; in most records, active means well fitted curve in the direction sought with a large enough effect; inconclusive means small, poorly fitted or top-dose-only effect, or another doubt; inactive means no such curve, though single readings can be large; an effect the other way counts as inactive or inconclusive. Potency means the concentration at half of the fitted maximal effect.

SMILES | PTAP TSG101 blk | SW480 rereplic | MCF10A rereplic | KB-3-1 cytotox | KB-V1 MDR tox | PINK1 expr mod
Cc1cc(Cl)ccc1OCC(=O)N(Cc1ccc(N(C)C)cc1)CC1CCCO1 (stereo not drawn) | nt | nt | nt | nt | nt | 0%
Cc1cc(CNC(=O)c2cnn(-c3nccc(-c4cc(C)sc4C)n3)c2C2CC2)on1 | nt | nt | nt | nt | nt | 0%
CCCCCCC[n+]1ccc(C)c2ccccc21 | nt | nt | nt | 0.58µM* | i | nt
COC1=C(OC)C(=O)C(Sc2ccc3ccccc3c2)=CC1=O | -1% | 18µM* | 5.8µM* | ? | 2.6µM* | -4%
COc1ccccc1-n1c(SCC(=O)NCc2ccc3c(c2)OCO3)nc2cc([N+](=O)[O-])ccc21 | 0% | 5% | 16% | i | i | -1%
O=C(NC1CCCCC1)c1ccc(CSc2nc3cccnc3n2Cc2ccc(F)cc2)cc1 | nt | nt | nt | i | i | 3%
Cc1ccc(S(=O)(=O)NC(N)=NCCc2ccc(Cl)cc2)cc1 | -1% | -8% | -9% | i | 16µM* | -1%
C=CCn1c(SCc2csc(C)n2)nc2sc3c(c2c1=O)CCCC3 | 0% | 3% | 16µM* | ? | i | 3%
CCCS(=O)(=O)NCc1c(C)ncc2c1CCN(C(=O)/C=C/c1ccc(F)cc1F)C2 | nt | nt | nt | nt | nt | 1%
CC1=NN(c2cccc(C(=O)O)c2)C(=O)/C1=C\C=C\c1ccco1 | -5% | ? | ? | i | i | 0%
CC(C)C[C@H]1CNC(=S)N1CC1CCN(CCCC2CCCCC2)CC1 | -2% | -2% | ? | i | i | 3%
COc1ccc(-c2cc(C(=O)N3CCc4c(cnc(C)c4CNC(=O)c4ccsc4)C3)[nH]n2)cc1 | nt | nt | nt | nt | nt | 1%
CCN(CC)CCNc1cccc2sc3ccccc3c(=O)c12 | nt | nt | nt | i | ? | -2%
Cc1ccc(N2CCN(C(=O)c3cn(C)c4ccc(S(=O)(=O)N5CCC(C)CC5)cc4c3=O)CC2C)cc1 (stereo not drawn) | nt | nt | nt | i | i | 5%
COc1ccc(OC)c(S(=O)(=O)N2CCC(c3ccncc3)CC2)c1 | nt | nt | nt | i | i | -1%
CN1CCN(C(=O)CCCN2C(=O)/C(=C/c3cccc(Br)c3)SC2=S)CC1 | -4% | ? | 23µM* | ? | ? | 1%
Cc1nc2cc(NC(=O)[C@@H]3C[C@@H](Sc4ccccn4)CN3Cc3ccc4c(c3)OCCO4)ccc2s1 | nt | nt | nt | nt | nt | -1%
CCOC(=O)COc1cccc2c(=O)n(CC(=O)NCc3ccc(F)cc3)ccc12 | -7% | ? | ? | 0.58µM* | 1.5µM* | 10%
CCCCS(=O)(=O)CC(O)CSc1nc(-c2ccc(C)cc2)cc(-c2ccccc2)c1C#N (stereo not drawn) | nt | nt | nt | i | i | 2%
O=C(CCC1N=C2c3ccccc3N=C(SCc3ccc(F)cc3)N2C1=O)NCc1ccc(F)cc1 (stereo not drawn) | nt | nt | nt | i | ? | 0%
CCc1cccc(NC(=O)CCc2c(C)nc3c(c2C)c(=O)n(C)c(=O)n3C)c1 | nt | nt | nt | i | i | 4%
CCOc1ccc(CCNC(=O)c2ccc(-c3nc(COc4ccc(C)cc4)c(C)o3)cc2)cc1 | nt | nt | nt | i | i | 0%
O=C(Nc1ccc(N2CCN(C(=O)c3cccs3)CC2)cc1)c1cccc(F)c1 | -4% | ? | ? | 18µM* | ? | 0%
O=c1c2ccccc2c(C=Nc2cccc(O)c2)c(O)n1-c1ccc2c(c1)OCO2 | -2% | ? | 15µM* | ? | i | 13%
CCOc1cc(/C=C/c2nc3cc(C)c(C)cc3s2)ccc1OCC(=O)N1CCOCC1 | 0% | ? | 13µM* | i | 10µM* | 4%
SMILES | PTAP TSG101 blk | SW480 rereplic | MCF10A rereplic | KB-3-1 cytotox | KB-V1 MDR tox | PINK1 expr mod
O=C(N/N=C/c1ccc(F)cc1)c1cc(-c2ccccn2)nc2ccccc12 | -1% | -1% | ? | i | i | 13%
O=C1CN(C(=O)c2ccccc2F)c2ccccc2N1 | -7% | -23% | -12% | i | i | nt
O=C(CCCOc1ccccc1)Nc1ccc(Cl)c(S(=O)(=O)N2CCOCC2)c1 | -1% | -9% | 6% | ? | ? | 2%
COc1cc(-c2oc3ccc(C)cc3c(=O)c2O)cc(OC)c1OC | nt | nt | nt | ? | 23µM* | -1%
CN(CCCNC(=O)C1CCC(=O)N1Cc1ccccc1Cl)c1ccccc1 (stereo not drawn) | -5% | 5% | 13% | i | 23µM* | -4%[38.3 µM]
CN=C1SC(CC(=O)Nc2cccc(C(F)(F)F)c2)C(=O)N1C (stereo not drawn) | -3% | -11% | 0% | i | 15µM* | -2%[38.3 µM]
Cc1ccc2nc(/C(C#N)=C\c3ccc(Oc4ccc(C(F)(F)F)cc4[N+](=O)[O-])cc3)[nH]c2c1 | -12% | 13µM* | 3% | ? | ? | 3%
COc1ccc(OCCSc2nnc3sc4ccccc4n23)cc1 | -4% | ? | 6.5µM* | i | ? | nt
Cc1nc(N)c(C#N)c(-c2cccnc2)c1-c1ccccc1 | -2% | -6% | 26% | i | i | -3%
CNC[C@H](Cc1ccccc1)NC[C@@H](Cc1cccc2ccccc12)NCCc1ccc(C)cc1 | -15% | ? | ? | 7.3µM* | ? | -1%
CCS(=O)(=O)N1Cc2ccccc2CC1C(=O)Nc1ncc(C)s1 (stereo not drawn) | -10% | -78% | -4% | i | ? | 4%
O=C(Nc1cccc(O)c1)c1ccc([N+](=O)[O-])cc1Cl | -2% | ? | -10% | ? | i | 0%
CCOc1ccc(N2C(=O)CC(Sc3nnnn3-c3ccccc3)C2=O)cc1 (stereo not drawn) | -8% | 16µM* | ? | i | i | 7%
CCCc1nc(SCC(=O)N2CCOCC2)c2c(C)c(C)sc2n1 | -1% | 3% | ? | i | 9.2µM* | 3%
CC(Sc1nnnn1-c1ccccc1)C(=O)NC1CCCC1 (stereo not drawn) | -1% | -2% | 3% | i | 13µM* | 3%
CCN(Cc1ccccc1)C(=S)NC(=O)c1ccccc1Br | -4% | 12µM* | 15% | ? | ? | 0%
CN(C)c1ccc(/C=C/c2ccnc3ccc(F)cc23)cc1 | nt | nt | nt | i | i | nt
Cc1cccc(N2CCN(c3ncnc4c3nc3n4CCCCC3)CC2)c1C | nt | nt | nt | i | i | 1%
Cc1cc(OCc2cc(C(=O)N3CCN(CC4CC4)CC3)no2)cc(C)c1Cl | -8% | ? | 16% | ? | i | 2%
O=C(c1ccc(OC2CCN(Cc3ccccc3C(F)(F)F)CC2)cc1)N1CCCCC1 | 0% | ? | ? | ? | 16µM* | -2%
COC(=O)C1=CN(c2ccc(C)cc2)C(N)=C(C#N)C1c1ccc(OC)cc1 (stereo not drawn) | nt | nt | nt | 23µM* | 23µM* | nt
COc1ccc(NC(=O)C(NC(=O)C2CCC(C)CC2)C(C)C)cc1 (stereo not drawn) | nt | nt | nt | i | i | 0%
